# Screening results (PubChem BioAssay)
# MCF10A rerep = induces DNA re-replication in MCF 10a normal breast cells. MCF 10A DNA re-replication, Hoechst nuclear intensity, 48 h. Potency, µM (highest dose often 46.1 µM), actives largely listed as activators. actives 2.9% (n = 350,000); further: nearly all actives have a fitted effect of over 50% in size
# IL1B secr inh = inhibitors of inflammasome signaling (IL-1 beta secretion) | THP-1 LPS/ATP IL-1B secretion, AlphaLISA, 16 h; hits give low values | activity change, % at 57.5 µM | actives 4.7% (n = 360,000); in the data active means activity change below about -50%; inconclusive means mostly about -30% to -49%
#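 THP-1 cells pretreated 1 hr with compounds (up to 57.5 uM final), then stimulated with LPS (250 ng/mL final) plus ATP (1.25 mM final); secreted IL-1B measured by AlphaLISA after 16 hr, decreased signal indicating inhibition.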
# ATXN viability = cell viability loss in ATXN counter-screen; S2 cells (HEK-293 line with an ATXN2-luciferase reporter) viability, CellTiter-Fluor protease fluorescence, 24 h; Potency, µM (top dose mostly 56.7 µM), actives largely listed as cytotoxic; actives 0.49% (n = 400,000); further: nearly all actives have a fitted effect of over 40% in size
# SW480 rereplic = DNA re-replication induction in SW480 cells. SW480 DNA re-replication, Hoechst DNA content imaging, 48 h. Potency, µM (highest dose often 46.1 µM), most hits filed as activators. actives 1.8% (n = 340,000); further: nearly all actives have a fitted effect of over 55% in size
#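 DNA re-replication was detected as more nuclei of elevated Hoechst intensity after 48 hr exposure to compound (23 nL pinned per well of 250 cells).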
# ATXN2 expr inh = reduces ATXN2 reporter expression in HEK-293 cells | HEK-293 ATXN2-luciferase reporter, luminescence, 24 h | Potency, µM (titrated, usually from 57 µM), most hits filed as inhibitors | actives 0.72% (n = 360,000); further: nearly all actives have a fitted effect of over 55% in size
#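 qHTS (up to 57 uM final) was run with 24 h compound exposure of reporter cells at 37 °C. Each well was multiplexed: SteadyGlo luminescence measured ATXN2-luciferase expression after a fluorogenic Gly-Phe-AFC viability readout (25 uM final).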
# PINK1 expr mod = modulators of PINK1 expression; PINK1 immunofluorescence, high-content cytometry, 24 h; Potency, µM (series often up to 76.6 µM), most hits filed as activators; actives 0.2% (n = 410,000); AID 624263; active means well fitted activation curve with a large enough effect; inconclusive means small, poorly fitted or top-dose-only effect; cell line not stated here; further: nearly all actives have a fitted effect of over 65% in size
#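 Readout is PINK1 immunofluorescence, quantified alongside mitochondrial, cell and nuclear markers by laser-scanning microplate cytometry. Cells from a stable line were exposed to compound titrations (5 concentrations) for 24 hours, with CCCP controls.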
# Hits are given with their value; n = inactive; u = inconclusive; x = no result shown; [ ] = remark or other dose. Sampled rows, rich in hits. Any-hit rate of the full collection: about 7.1%. Unless noted, the call rests on the fitted dose curve; in most records, active means well fitted curve in the direction sought with a large enough effect; inconclusive means small, poorly fitted or top-dose-only effect, or another doubt; inactive means no such curve, though single readings can be large; an effect the other way counts as inactive or inconclusive.
SMILES,MCF10A rerep,IL1B secr inh,ATXN viability,SW480 rereplic,ATXN2 expr inh,PINK1 expr mod
Nc1nc2nc(-c3ccc(Cl)cc3)cc(C(F)(F)F)n2n1,u,n,n,13µM,n,n
CCc1ccc(NC(=O)Nc2ccc3c(c2)N(C)C(=O)CS3)cc1,n,u,u,n,u,18µM
COc1ccc(Nc2nc(-c3ccccc3O)nc3ccccc23)cc1,n,x,n,n,n,n
Cc1nn(-c2ccccc2)c(Cl)c1CN(C(=O)CCl)c1ccc(Cl)cc1,u,-113.0,11.2µM,3.26µM,14.1µM,n
COc1ccc(C=NNC(=S)NC23CC4CC(CC(C4)C2)C3)cc1OC,9.2µM,n,u,u,n,n
COP(=O)(OC)OC(C(=O)c1ccccc1)c1ccccc1 (centres undefined),x,n,x,x,x,x
Nc1nnc(CCS(=O)(=O)c2cc(Cl)ccc2Cl)s1,n,n,n,n[9.22 µM],n,n
C/C(Cl)=C\Cn1c(O)c(N=O)c2ccccc21,n,-98.3,n,n,n,n
NC(=O)C1CCN(C(=O)c2cc(-c3ccc(Cl)cc3)nc3ccccc23)CC1,n,n,n,n,n,n
CCOc1ccccc1CNC(=O)c1cc2n(n1)CCCN(Cc1ccc(C)cc1)C2=O,x,x,u,x,n,n
CCc1ccc(CN(Cc2ccco2)c2cnc(S(C)(=O)=O)nc2C(=O)Nc2c(C)cccc2C)cc1,x,x,n,x,n,n
O=Cc1cn(-c2ccccc2)nc1-c1cccnc1,n,-82.5,n,n,n,n
CN(C)CCCN1c2ccccc2Sc2ccc3ccccc3c21,u,-101.9,n,u,n,n
CCOc1ccc(N(Cc2ccc(C(=O)O)cc2)S(=O)(=O)c2ccc(C)cc2)cc1,3.66µM,n,n,u,n,n
COc1ccc2nc(/C=N/NC(=O)[C@H](CCSC)NC(=O)OC(C)(C)C)ccc2c1,n,n,u,n,n,n
CCc1ccc(-c2nc(CN3CCCC(C(=O)N4CCN(c5cc(Cl)ccc5C)CC4)C3)c(C)o2)cc1 (centres undefined),x,x,16µM,x,20µM,n
COc1cccc(Cn2cc(C(=O)c3ccc(Cl)cc3)c(=O)c3ccccc32)c1,x,x,u,x,n,n
O=C(/C=C/c1cccc(Cl)c1)Nn1c(-c2cccs2)nc2ccccc2c1=O,u,-55,n,n,n[11.3 µM],n
COc1ccccc1CNC(=O)C1CCN(C2=NS(=O)(=O)C(c3ccc(C)c(C)c3)=C2C)CC1,x,x,n,x,n,n
COc1cc(C2CC(=O)Nc3cc4c(cc32)OCCO4)cc(OC)c1O (centres undefined),x,x,n,x,n,n
COc1ccccc1NC(=S)N(Cc1cccs1)C1CCCC1,n,-63,n,n,n,n
CCCCCCCCN1C(=O)[C@H](CC(=O)N2CCCC2)C[C@@]2(C(=O)OC)CCCCC=C12,x,n,u,x,u,n
CC12CCC(C/C1=N\N=C1\NC(=O)/C(=C\c3cccc(Br)c3)S1)C2(C)C (centres undefined),18.4µM,-68.5,u,n,u,u
COc1ccc(C(C)=NNc2ccc([N+](=O)[O-])cc2S(=O)(=O)Nc2ccccc2C(=O)O)c(OC)c1,9.2µM,n,n,u,n,n
CCOC(=O)c1cc2c(=O)n3cccc(C)c3nc2n(Cc2ccco2)c1=NC(=O)c1cccnc1,n,n,u,u,n,n
SMILES,MCF10A rerep,IL1B secr inh,ATXN viability,SW480 rereplic,ATXN2 expr inh,PINK1 expr mod
NC(=O)c1c(NC(=O)c2ccc([N+](=O)[O-])o2)sc2c1CCCC2,2.6µM,x,n,1.5µM,n,n
O=c1oc2ccc(F)cc2cc1-c1nc(-c2cccs2)no1,x,x,x,x,x,n
c1ccc2c(NCCc3c[nH]c4ccccc34)c3ccccc3nc2c1,n,-57,u,n,x,n
O=C(Cc1ccc([N+](=O)[O-])cc1)N1CCCCCC1,n,n,n,n,n,n
COc1ccc(NC(=O)CCC(=O)c2cccs2)cc1Cl,n,n,n,n,n,n
O=c1oc(-c2ccccc2)cc(Cl)c1Cl,2.9µM,-100,x,9.2µM,u,n
COc1ccc(/C=N/NC(=O)c2nc(-c3ccccc3)cc(-c3ccccc3)n2)cc1OC,n,-50,n,n,n,n
Cc1cc(-c2nnc(SCC(=O)Nc3nc(-c4ccccc4)cs3)o2)no1,n,n,n,n,n,n
CCOC(CNC(=O)Cn1nc(C)c2ccccc21)OCC,0.731µM,n,n,n,n,n
CC(=O)Nc1sc(NC(=O)c2ccco2)nc1-c1cccs1,u,n,n,n,n,n
Cc1ccc(Cl)cc1NC(=O)Cn1cc(S(=O)(=O)Cc2ccccc2Cl)c2ccccc21,x,x,x,x,x,n
COc1ccc(-c2cc3nc4n(c(=O)c3s2)CCC4)cc1,n,n,n,n,5µM,n
COCOCCn1cc(CN2CCS(=O)(=O)N(Cc3ccc(-c4ccc(C)cc4)cc3)C(C)C2=O)nn1 (centres undefined),x,n,u,x,n,n
O=C(/C=C/c1ccccc1)Nc1nc(-c2cccs2)ns1,x,x,x,x,x,n
CC(C(=O)NCCS(=O)(=O)c1ccc(Cl)cc1)S(=O)(=O)c1ccc(Cl)cc1 (centres undefined),n,n,u,n,n,n
COCC(=O)Nc1cc(C(=O)N2CCc3c(Cl)cccc3C2)c2c(c1)nc(-c1ccncc1)n2C,x,x,n,x,x,n
CN(C)CCNc1ncnc2oc(-c3ccccc3)c(-c3ccccc3)c12,u,-70,u,u,u,n
Cc1ccc(-c2nnc(N3CCN(C(=O)c4cccs4)CC3)c3ccccc23)cc1,n,n,n,n,x,n
CN(Cc1ccccc1)S(=O)(=O)c1ccc(C(=O)Nc2nnc(C3CC3)o2)cc1,n,n,n,u,n,n
Nc1nc(Nc2ccccc2)nc(NC2CCCCC2)c1[N+](=O)[O-],u,-87.6,n,9.2µM,u,n
CC1CCN(c2nc(CN3CCCCC3)nc3scc(-c4ccccc4)c23)CC1,n,-74,x,n,u,u
COc1ccc(CN2CCCC(c3nc(C)ncc3-c3ccc(F)cc3)C2)c(OC)c1OC (centres undefined),x,x,n,x,x,n
Cc1ccc(S(=O)(=O)N2CCN(c3nc(-n4ccnc4)nc4ccccc34)CC2)cc1,x,x,x,x,x,n
C=CCC[C@@H](CCCCC)OC(=O)/C=C/[C@@H](O)[C@H](O)C[C@@H](O)CC=C,x,u,n,x,n,n
CN(C(=O)c1ccc(NC(=O)Cc2ccc(NC(=O)C3CCN(C(=O)C4CCC4)CC3)cc2)cc1)C1CC1,n,u,n,n,n,n
O=C(N/N=C/c1ccc(Cl)c([N+](=O)[O-])c1)c1cc(-c2ccccc2)nc2ccccc12,12µM,n,n,n,x,n
